PAFAH2 FP inh = inhibitors of human PAFAH2; Q99487; recombinant PAFAH2, FP-rhodamine activity probe, fluorescence polarization; inhibition, % at 3.39 µM; 0.99% of 340,000 active;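 active = inhibition above the mean over all tested compounds plus 3 SD, cut at about 30% in these data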;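 note: inhibitors block probe labeling of enzyme so polarization drops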
PP5 inh = PP5 (human) phosphatase inhibition. P53041. purified PP5c, OMFP substrate fluorescence. inhibition, % at 6.7 µM. 0.18% of 320,000 active;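 active = inhibition above the campaign's mean inhibition across all tested compounds plus 3 SD, cut at about 9.5% in these data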
PAFAH1B3 inh = blocks human PAF acetylhydrolase 1B catalytic subunit 3; Q15102; recombinant PAFAH1B3, FP-rhodamine probe, fluorescence polarization; inhibition, % at 3.39 µM; 0.28% of 340,000 active;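 active = inhibition above the screen-wide average of all tested compounds plus 3 SD, cut at about 25% in these data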
Target sequence (Q15102 whole entry, looked up): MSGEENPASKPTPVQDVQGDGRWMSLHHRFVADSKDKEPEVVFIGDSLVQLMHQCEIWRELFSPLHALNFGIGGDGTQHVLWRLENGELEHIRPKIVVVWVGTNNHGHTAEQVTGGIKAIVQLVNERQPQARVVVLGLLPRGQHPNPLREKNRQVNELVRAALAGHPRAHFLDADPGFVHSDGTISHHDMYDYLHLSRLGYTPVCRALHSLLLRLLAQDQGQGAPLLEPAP
pPAFAH FP inh = inhibitors of human plasma PAF acetylhydrolase (pPAFAH); Q13093; recombinant pPAFAH, FP-rhodamine probe fluorescence polarization; inhibition, % at 3.39 µM; 1.5% of 330,000 active;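 active = inhibition above the mean inhibition across the screen plus 3 SD, cut at about 25% in these data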;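 note: inhibitors block binding of the rhodamine activity-based probe so polarization drops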
PP1 counter = PP1-alpha (human) inhibition in PP5 counter-screen; purified PP1alpha, OMFP fluorescence; inhibition, % at 6.7 µM; 0.9% of 320,000 active; AID 2235;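 active = inhibition above the mean inhibition of all tested compounds plus 3 SD, computed separately for each screening campaign, cut at about 15% in these data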
Target sequence (P62136 whole entry, looked up): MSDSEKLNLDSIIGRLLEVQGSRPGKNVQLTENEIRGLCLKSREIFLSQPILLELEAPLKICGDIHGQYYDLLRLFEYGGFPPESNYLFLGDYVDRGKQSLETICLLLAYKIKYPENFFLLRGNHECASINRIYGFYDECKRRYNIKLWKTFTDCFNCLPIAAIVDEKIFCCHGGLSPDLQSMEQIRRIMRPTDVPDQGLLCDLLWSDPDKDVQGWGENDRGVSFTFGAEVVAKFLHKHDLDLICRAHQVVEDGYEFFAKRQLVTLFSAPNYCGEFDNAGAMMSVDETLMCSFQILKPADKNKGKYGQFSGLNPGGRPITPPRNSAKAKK
PAFAH1B2 FP inh = inhibitors of human PAFAH1B2 | recombinant PAFAH1B2, FP-rhodamine activity probe, fluorescence polarization | AID 492953 | inhibition, % at 3.39 µM | 1.2% of 340,000 active;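 active = inhibition above the mean of all tested compounds plus 3 SD, cut at about 24% in these data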
Of the large screens only hits and unclear results are named; the others gave an inactive call. Only some compounds are listed: those with a hit (about 3.4% of all), similar ones and a draw of the others.

CC(C)=CCC/C(C)=C/CNC(=O)C[C@H]1C[C@H](C(=O)N2CCOCC2)[C@@]2(C)c3[nH]c4cc(CCC(=O)N(C)C)ccc4c3CCN2C1=O	pPAFAH FP inh 30 (no result: PP5 inh, PP1 counter)
CC1CC(NC(=O)CCn2c(=O)oc3ccccc32)CC(C)(C)C1 (stereo not drawn)	PAFAH2 FP inh 44.2, PAFAH1B2 FP inh 37.8
CCCCNc1c(-c2ccc(OC)c(SC(C)CC)c2)nc2ccc(C)cn12 (stereo not drawn)	none (no result: PP5 inh, PP1 counter)
O=C(NCCc1ccc(C(F)(F)F)cc1)C1CC(=O)N(c2ccc3c(c2)OCCO3)C1 (stereo not drawn)	none
O=C(COc1ccccc1)NC1CCCCCCC1	none
COc1ccc2oc(=O)c(-c3csc(Nc4cccc(O)c4)n3)cc2c1	PAFAH1B3 inh 29, PAFAH1B2 FP inh 40
O=C(NCc1ccc(F)cc1)C1CCN(S(=O)(=O)c2ccc(Br)s2)CC1	PAFAH1B2 FP inh 25.3
COc1ccccc1NC(=O)/C=C\c1ccco1	none
CC(C)(C)NC(=O)NC(=O)CSc1ccc(S(=O)(=O)N2CCCCC2)cn1	PAFAH1B2 FP inh 27
CCn1c(CSc2nccn2C)nc2cc(C(=O)O)ccc21	PAFAH1B2 FP inh 29.7
COc1cc(NC(=O)c2cc(OC)c(OC)c(OC)c2)c2ncccc2c1	PAFAH1B2 FP inh 26.7 (no result: PP5 inh, pPAFAH FP inh, PP1 counter)
CCOC(=O)c1c(NC(=O)CSc2nnc(C)c(=O)[nH]2)sc2c1CCCC2	pPAFAH FP inh 27, PAFAH1B2 FP inh 68
Cc1onc(-c2ccccc2)c1C(=O)NNC(=S)NC(=O)/C=C/c1ccccc1	none
COc1ccc(/C=C/C(=O)NC(=S)NNC(=O)c2c(-c3ccccc3)noc2C)cc1	PP1 counter 17.2
Oc1ccc(O)c(/C(=N/Nc2ccccc2)c2ccccc2)c1	pPAFAH FP inh 44 (no result: PAFAH2 FP inh, PAFAH1B3 inh, PAFAH1B2 FP inh)
CCn1cc(CN2CCC(C(=O)Nc3ccc(Oc4ccccc4)nc3)CC2)cn1	none
O=C1CCN(CCc2ccccc2)CCN1CCSc1ccccc1	pPAFAH FP inh 30.5
COc1cc(C(=O)NCc2ccc(OCCN(C)C)cc2)cc(OC)c1OC	none
COc1cccc(CN(C)C(=O)CSCC(=O)Nc2ccc(C)cc2)c1OC	none
CCCn1c(C)c(C(=O)OCC)c(O)c(-c2ccccc2)c1=O	none (no result: PAFAH2 FP inh, PAFAH1B3 inh, PAFAH1B2 FP inh)
CCCn1c2ccccc2c2nnc(SCC(=O)Nc3nnc(CC(=O)OCC)s3)nc21	none
CC(Nc1ccc(Cl)cc1)c1cc(Cl)ccc1O (stereo not drawn)	PAFAH1B2 FP inh 43
CCN1CCN(CCCNC(=O)c2cc3c(=O)[nH]c4ccccc4c3s2)CC1	none
O=C(c1cc(COc2ccc(F)cc2Cl)on1)N1CCN(C2CCCC2)CC1	pPAFAH FP inh 26.0
Cc1ccc(SCC(=O)OCC(=O)Nc2ccc3[nH]c(=O)[nH]c3c2)cc1C	none
COc1cc(C2Nc3cccc4cccc(c34)N2)cc(OC)c1OC(C)=O	PAFAH1B3 inh 32
O=C(O)CCc1ccc(NCc2cccc(Oc3ccccc3)c2)cc1	PAFAH1B2 FP inh 24.4
CCCOc1ccc(N2C(=O)CC(SCCc3nc4ccccc4[nH]3)C2=O)cc1 (stereo not drawn)	none
COCCCNC(=O)c1ccc(Cn2c(=O)c3ccccc3n(Cc3ccccc3C)c2=O)cc1	none
O=C(CCCn1c(=O)oc2ccccc21)NC1CCCCCC1	none (no result: PAFAH2 FP inh, PAFAH1B3 inh, PAFAH1B2 FP inh)
O=C(CSCc1ccc(Br)cc1)N1CCOCC1	PAFAH1B2 FP inh 26.3
O=C(CSc1ncccc1-c1nc2ccccc2[nH]1)Nc1ccc2c(c1)OCCO2	none
Cc1cc(C)cc(NC(=O)Nc2ccc3c(c2)N(C)C(=O)CS3)c1	none
COCC(=O)OCn1nnc2ccccc2c1=O	none
c1ccc(SCc2cc(-c3ccccc3)no2)cc1	PAFAH1B2 FP inh 26.1
CCSC1=C(C#N)C(c2ccc3c(c2)OCO3)C2=C(CCCC2=O)N1 (stereo not drawn)	none
O=C(O)c1ccc(Cl)c2c1C1C=CCC1C(c1ccccn1)N2 (stereo not drawn)	pPAFAH FP inh 58.2 (no result: PAFAH2 FP inh, PAFAH1B3 inh, PAFAH1B2 FP inh)
Cc1nc(NS(=O)(=O)c2ccccc2)sc1C(=O)NNS(=O)(=O)c1ccccc1	none
CC(=O)NS(=O)(=O)c1ccc(NS(=O)(=O)c2ccc3ccccc3c2)cc1	PAFAH1B2 FP inh 28.6
CCN(CC)S(=O)(=O)c1ccc(/C=C/C(=O)OCC(=O)NCc2ccco2)cc1	PAFAH2 FP inh 74.8, pPAFAH FP inh 30.0 (no result: PP5 inh, PP1 counter)
Cc1cccc(NC(=O)C(C)OC(=O)c2ccccc2NS(=O)(=O)c2cc(C)c(C)c([N+](=O)[O-])c2)c1 (stereo not drawn)	none
O=c1cc(-c2ccc(O)cc2)oc2c(C3O[C@H](CO)[C@@H](O)[C@H](O)[C@H]3O)c(O)cc(O)c12 (stereo partly drawn)	none
C/C(=N\Nc1ccc(Cl)c(C(=O)O)c1)c1ccc(Br)s1	pPAFAH FP inh 26.9
COc1ccc(N=CC2=C(Nc3ccc(OC)cc3)c3c(C)nn(-c4ccccn4)c3CC2)cc1	pPAFAH FP inh 54 (no result: PAFAH2 FP inh, PAFAH1B3 inh, PAFAH1B2 FP inh)
Cn1c(CNS(=O)(=O)c2ccc(Br)cc2)n[nH]c1=S	PAFAH1B2 FP inh 24.4
COCCN(C(=O)C1CC(=O)N(Cc2ccccc2)C1)c1nc(-c2ccc([N+](=O)[O-])cc2)cs1 (stereo not drawn)	PP1 counter 16.7
CSCCC(NC(=O)c1ccco1)C(=O)NCCc1ccc(Cl)cc1 (stereo not drawn)	PAFAH1B2 FP inh 28.1 (no result: PP5 inh, PP1 counter)
CC(=O)Nc1ccc(C=NNc2ccc([N+](=O)[O-])cc2S(=O)(=O)Nc2ccccc2C(=O)O)cc1	pPAFAH FP inh 26.1 (no result: PP5 inh, PP1 counter)
CCN(C(=O)c1ccc(S(=O)(=O)N2CCCCC2)cc1)C1CCS(=O)(=O)C1 (stereo not drawn)	none
COc1cccc2cc(C(=O)C3=C(O)C(=O)N(CCN4CCOCC4)C3c3cccc(Cl)c3)oc12 (stereo not drawn)	PP1 counter 22.8
CN(C(=O)COC(=O)C(C)(C)Oc1ccc(Cl)cc1)c1c(N)n(Cc2ccccc2)c(=O)[nH]c1=O	pPAFAH FP inh 28.9
CS(=O)(=O)c1ccc(NC(=O)C2CC(=O)N(c3ccc4c(c3)OCCO4)C2)cc1 (stereo not drawn)	none
O=C(COC(=O)c1cccnc1Cl)Nc1ccc(N2CCCCC2)cc1	none
COc1ccc(NC2=NCC(Cc3ccc(Br)cc3)S2)cc1 (stereo not drawn)	PP1 counter 15.8
CSCCC(NC(=O)c1ccco1)C(=O)NCc1ccc(F)cc1 (stereo not drawn)	none
COc1ccc(-c2cc(C(=O)O)c3c(C)nn(-c4ccccn4)c3n2)cc1	none (no result: PAFAH2 FP inh, PAFAH1B3 inh, PAFAH1B2 FP inh)
CCc1cc2c(=O)c(-c3cscn3)coc2c(CN(C)C)c1O	pPAFAH FP inh 27

Screening data (PubChem)
